Experiment [1] in a line: qHTS assay to test for compound auto fluorescence at 535 nm (green) in HEK293 cells (AID 720680). (In general: qHTS replaces the single test concentration by a dilution series.)
The nature of experiment [2]: qHTS assay to test for compound auto fluorescence at 460 nm (blue) in HEK293 cell free culture (AID 720681). The gist of the method: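 Test compounds were pinned into cell-free culture medium (DMEM with 10% FBS) and fluorescence was read directly at Ex/Em 405/460 nm. Signals were expressed as fluorescence equivalents of triamterene, with DMSO vehicle as control.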
The nature of experiment [3]: qHTS assay to test for compound auto fluorescence at 535 nm (green) in HEK293 cell free culture (AID 720682). A digest of the protocol: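 Read-out: 485/535 nm fluorescence intensity, calibrated against fluorescein. Medium only (DMEM + 10% FBS, no cells); test compound or DMSO vehicle added by pintool before plate reading.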
A short description of experiment [4]: qHTS assay to test for compound auto fluorescence at 590 nm (red) in HEK293 cell free culture (AID 720683). The gist of the method: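 Tox21 10K library compounds were pinned into cell-free DMEM with 10% FBS and fluorescence was read at excitation 540 nm. Activity is expressed as Rose Bengal sodium equivalency.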
Experiment [5] in a line: qHTS assay to test for compound auto fluorescence at 590 nm (red) in HepG2 cell free culture (AID 720684). The gist of the method:
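Readout: intrinsic compound fluorescence at 590 nm emission after 540 nm excitation, scaled to Rose Bengal sodium. Matrix was cell-free MEM with 10% FBS; DMSO vehicle wells served as control.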

Experiment [6] can be described thus: qHTS assay to test for compound auto fluorescence at 460 nm (blue) in HepG2 cell free culture (AID 720685). A digest of the protocol:
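Cell-free plates of MEM plus 10% FBS received 23 nL compound or DMSO vehicle; blue-channel (405/460 nm) intensity scored against triamterene as reference fluorophore.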

Experiment [7] is described as follows: qHTS assay to test for compound auto fluorescence at 535 nm (green) in HepG2 cell free culture (AID 720686).
Experiment [8] in a line: qHTS assay to test for compound auto fluorescence at 460 nm (blue) in HepG2 cells (AID 720687). A digest of the protocol: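 Cells (2,000/well in MEM with 10% FBS) attached overnight at 37 C, then were exposed to compound or DMSO for 1 hr at 37 C, 5% CO2. Fluorescence read at Ex/Em 405/460 nm, expressed as triamterene-equivalent signal.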
Experiment [9] has as its target Glucocorticoid receptor (Homo sapiens) (UniProt P04150). As to the kind of experiment: qHTS assay to identify small molecule agonists of the glucocorticoid receptor (GR) signaling pathway (AID 720691; active = well fitted activation curve with a large enough effect in the signal ratio in the repeat runs, not every such curve was filed as active; inconclusive = weak or mixed curves, or effect the other way; inactive = no such curve, though single readings can be large or run the other way; the % refers to the signal ratio; note: potency is the fitted concentration of half-maximal effect). The settings on record: GR-bla HeLa, beta-lactamase reporter ratio, 18 h; activation: at 62.4 µM (top of the series). A digest of the protocol: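 HeLa GR-bla reporter line; cells pre-incubated 4 h, compound in DMSO 18 h at 37 C; LiveBLAzer B/G FRET substrate 2 h RT; fluorescence intensity read-out.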

Experiment [10] shares this target. The experiment is described as follows: qHTS assay to identify small molecule antagonists of the glucocorticoid receptor (GR) signaling pathway (AID 720692; active = well fitted inhibition curve with a large enough effect in the signal ratio in the repeat runs, not every such curve was filed as active; inconclusive = weak or mixed curves, or effect the other way; inactive = no such curve, though single readings can be large or run the other way; the % refers to the signal ratio; note: potency is the fitted concentration of half-maximal effect). The gist of the method:
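Read-out: beta-lactamase FRET substrate fluorescence, 2 h at room temperature, in HeLa cells stably carrying a GRE-driven bla reporter. Compounds were co-incubated with 5 nM dexamethasone agonist (final) for 18 h at 37 C.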

A number with no mark means an inactive call. The source made the active and inactive calls. Unless noted, calls come from the whole dose curve; as a rule, active = well fitted curve in the direction sought with a large enough effect in the repeat runs; inconclusive = weak or mixed curves; inactive = flat fitted curve, though single readings scatter.
% is set by controls: 0 for no effect and ±100 for the full control effect.

Glucocorticoid receptor (Homo sapiens), sequence (P04150 whole entry, looked up): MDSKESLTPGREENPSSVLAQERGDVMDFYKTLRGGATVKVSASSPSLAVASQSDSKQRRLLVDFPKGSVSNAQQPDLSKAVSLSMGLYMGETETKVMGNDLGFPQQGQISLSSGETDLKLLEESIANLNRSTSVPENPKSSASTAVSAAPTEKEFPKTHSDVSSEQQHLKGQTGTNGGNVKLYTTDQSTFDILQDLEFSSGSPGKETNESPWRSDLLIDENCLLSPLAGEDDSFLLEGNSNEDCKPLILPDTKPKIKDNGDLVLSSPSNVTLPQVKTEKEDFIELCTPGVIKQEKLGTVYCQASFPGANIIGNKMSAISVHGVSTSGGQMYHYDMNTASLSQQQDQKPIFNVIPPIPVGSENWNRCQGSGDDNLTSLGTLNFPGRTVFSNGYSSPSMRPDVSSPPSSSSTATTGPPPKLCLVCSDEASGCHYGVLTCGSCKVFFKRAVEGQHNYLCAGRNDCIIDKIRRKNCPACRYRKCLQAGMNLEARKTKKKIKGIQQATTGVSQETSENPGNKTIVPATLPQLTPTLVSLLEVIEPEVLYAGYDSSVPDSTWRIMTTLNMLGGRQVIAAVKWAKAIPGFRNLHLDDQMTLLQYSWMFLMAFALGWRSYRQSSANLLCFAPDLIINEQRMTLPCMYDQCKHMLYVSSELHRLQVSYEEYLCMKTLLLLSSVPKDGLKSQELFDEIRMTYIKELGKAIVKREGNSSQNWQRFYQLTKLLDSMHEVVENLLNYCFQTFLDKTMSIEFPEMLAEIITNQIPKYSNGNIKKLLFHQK

With `Cc1c(C)c2c(c(C)c1OC(=O)CCC(=O)O)CC[C@@](C)(CCC[C@H](C)CCC[C@H](C)CCCC(C)C)O2`, the outcome in experiment [1] and in [3] was inactive. In addition, the Potency result in experiment [2], in experiment [4], in experiment [5], in [6], in [7] and in [8] was “inactive” each time.
As for `CCCCCCCCS(=O)C(C)Cc1ccc2c(c1)OCO2` (configuration not stated), the result in [1] and in experiment [3] was inactive. For the same compound, the Potency entry in experiment [2], in [4], in experiment [5], in experiment [6], in [7] and in experiment [8] was “inactive” in each case. In addition, the Potency entry in experiment [9] was “inactive”.
On to `c1ccc(CSCc2ccccc2)cc1`, for which the compound was classed as inactive in experiment [1] and in [3]. Further, the Potency entry in experiment [2], in experiment [4], in experiment [5], in [6], in experiment [7] and in experiment [8] was “inactive” each time. For the same compound, the Potency entry in experiment [9] is “inactive”.
With `CNc1ccc(O)cc1`, the call in experiment [1] and in [3] was inactive. Besides, the Potency entry in experiment [2], in experiment [4], in experiment [5], in experiment [6], in [7] and in [8] was “inactive” throughout.
As for `CSc1ccc2c(c1)C(N1CCN(C)CC1)Cc1ccccc1S2` (configuration not stated), the outcome in experiment [1] and in [3] was inactive. Also, the Potency result in experiment [2], in [4], in experiment [5], in experiment [6], in experiment [7] and in [8] was “inactive” in each case.
In the case of `ON=C1CCCC1`, the result in experiment [1] and in [3] was inactive. The Potency result in experiment [2], in [4], in experiment [5], in experiment [6], in [7] and in experiment [8] was “inactive” in each case. Moreover, the Potency entry in [9] was “inactive”.
On to `NNC(=O)c1cccc(C(=O)NN)c1`, for which the compound was classed as inactive in experiment [1] and in experiment [3]. Besides, the Potency result in experiment [2], in [4], in [5], in experiment [6], in experiment [7] and in experiment [8] was “inactive” throughout. Also, the Potency result in experiment [9] is “inactive”.
Consider `O=[N+]([O-])c1ccccc1Nc1ccccc1`, for which the compound was called inactive in experiment [1] and in experiment [3]. Also, the Potency result in experiment [2], in experiment [4], in experiment [5], in experiment [6], in experiment [7] and in [8] was “inactive” each time. Further, the Potency result in [9] is “inactive”.
On to `O=[N+]([O-])c1cc([N+](=O)[O-])c2ccc(S(=O)(=O)O)cc2c1O`, for which the result in experiment [1] and in experiment [3] was inactive. In addition, the Potency entry in experiment [2], in experiment [4], in experiment [5], in experiment [6], in experiment [7] and in experiment [8] was “inactive” throughout.
As for `C/C=C(\C)C(=O)OCc1ccccc1`, the result in experiment [1] and in experiment [3] was inactive. The Potency entry in [2], in experiment [4], in [5], in [6], in [7] and in [8] was “inactive” throughout. In addition, in [9], the Potency entry was “inactive”.
For the compound `Oc1ccc(Cl)cc1Sc1cc(Cl)ccc1O`, the compound was classed as inactive in experiment [1] and in [3]. The Potency entry in experiment [2], in experiment [4], in [5], in experiment [6] and in experiment [8] was “inactive” each time.
For `O=C(OC[C@H]1O[C@@H](OC(=O)c2cc(O)c(O)c(OC(=O)c3cc(O)c(O)c(O)c3)c2)[C@H](OC(=O)c2cc(O)c(O)c(OC(=O)c3cc(O)c(O)c(O)c3)c2)[C@@H](OC(=O)c2cc(O)c(O)c(OC(=O)c3cc(O)c(O)c(O)c3)c2)[C@@H]1OC(=O)c1cc(O)c(O)c(OC(=O)c2cc(O)c(O)c(O)c2)c1)c1cc(O)c(O)c(OC(=O)c2cc(O)c(O)c(O)c2)c1`, the call in [1] and in experiment [3] was inactive. The Potency result in [2], in [4], in experiment [5], in [6], in experiment [7] and in [10] was “inactive” throughout.
Consider `CCCC(C)c1ccccc1O` (configuration not stated), for which the outcome in experiment [1] and in experiment [3] was inactive. Further, the Potency entry in experiment [2], in experiment [4], in [5], in experiment [6], in experiment [7] and in experiment [9] was “inactive” throughout. The Potency result in [10] was “inactive”.
For the compound `COc1cc(/C=C/C(=O)O[C@H]2CC[C@]34C[C@]35CC[C@]3(C)[C@@H]([C@H](C)CCC=C(C)C)CC[C@@]3(C)[C@@H]5CC[C@H]4C2(C)C)ccc1O`, the result in [1] and in experiment [3] was inactive. Also, the Potency result in experiment [2], in experiment [4], in [5], in experiment [6], in experiment [7] and in experiment [8] was “inactive” throughout. The Potency result in [10] is “inactive”. For the same compound, the Potency in experiment [9] is 1.51 µM [inconclusive] (active).
In the case of `Clc1ccccc1C(c1ccccc1)(c1ccccc1)n1ccnc1`, the compound was classed as inactive in [1] and in [3]. Also, the Potency result in experiment [2], in [4], in [5], in [6], in experiment [7] and in experiment [8] was “inactive” each time. In addition, the Potency in experiment [10] was 7.23 µM (active).
For `Cc1[nH]cnc1C[C@H]1CCc2c(C)c3ccccc3n2C1=O`, the result in [1] and in experiment [3] was inactive. Besides, the Potency result in experiment [2], in [4], in experiment [5], in [6], in experiment [7] and in experiment [9] was “inactive” each time. Besides, the Potency entry in experiment [10] was “inactive”.
On to `Cc1cccc(CN2CCN(C(c3ccccc3)c3ccc(Cl)cc3)CC2)c1` (configuration not stated), for which the fluorescence, % of fluorescein in experiment [1] is 0.0512% [at 18.6 µM]. Also, the fluorescence, % of fluorescent control was -0.0116% [at 18.6 µM] in experiment [2], 0.0211% [at 18.6 µM] in [4] and -0.0261% [at 18.6 µM] in experiment [6]. Besides, in experiment [3], the activity change was -0.0053% [at 18.6 µM]. In addition, the fluorescence, % of Rose Bengal in experiment [5] was 0.0634% [at 18.6 µM]. Moreover, the fluorescence, % of fluorescein control in experiment [7] is -0.0169% [at 18.6 µM]. Besides, the Potency result in experiment [9] and in experiment [10] was “inactive” throughout.
In the case of `CCOC(=O)/C=C(C)/C=C/C=C(C)/C=C/c1c(C)cc(OC)c(C)c1C`, the compound was called inactive in experiment [1] and in experiment [3]. In addition, the Potency result in experiment [2], in [4], in [5], in experiment [6], in [7] and in experiment [8] was “inactive” each time. For the same compound, the Potency result in experiment [10] is “inactive”.
Consider `CCN(C(=O)c1cc(C)cc(OC[C@H](C)Nc2ccncc2)c1)C(C)C`, for which the outcome in [1] and in experiment [3] was inactive. Also, the Potency entry in experiment [2], in [4], in [5], in experiment [6], in experiment [7] and in [8] was “inactive” each time. Moreover, the Potency entry in experiment [10] was “inactive”.
Consider `c1cc(C(c2ccc(OCC3CO3)cc2)c2ccc(OCC3CO3)cc2)ccc1OCC1CO1` (configuration not stated), for which the compound was classed as inactive in [1] and in experiment [3]. The Potency result in experiment [2], in [4], in experiment [5], in experiment [6], in experiment [7] and in [8] was “inactive” in each case. Also, the Potency result in [9] was “inactive”. The Potency in experiment [10] is 49 µM (active).
As for `Oc1c(Cl)cc(Cl)c2cccnc12`, the call in experiment [1] and in experiment [3] was inactive. In addition, the Potency entry in experiment [2], in experiment [4], in experiment [5], in [6] and in [8] was “inactive” throughout.
